These results are taken from PubChem BioAssay.

Molecules are shown by their SMILES. Records with an inconclusive call do not appear. For part of these data: Entries with a potency or affinity are not part of this list. The source made the active and inactive calls. Unless noted, the rule behind the calls is not given here.

A short description of assay [1]: stimulators of insulin release from INS-1E, primary screen, cell-based, 5 mM glucose, NPC library (AID 1117329;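 active = compound raises insulin release from rat beta cells at 5 mM glucose, no numeric limit stated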). Particulars: rat INS-1E insulin secretion, at 10 µM, stronger effect = higher value.
Assay [2] in a line: growth inhibition of GSK3B-pretreated HCT116 cells – cell-based, CellTiter-Glo, 0.2 to 20 µM (AID 1117336;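 active = compounds lowering colon cancer cell viability after pretreatment blocking the GSK3B kinase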). The note with it: HCT116 viability after GSK3B inhibitor, at 20 µM, stronger effect = higher value. (In general: In ATP-based viability assays light output follows the ATP content of the culture.)
Assay [3] is described as follows: inhibition of endothelial tube formation, primary screen, imaging, VEGF stimulated, CD31 staining, tube area, NPC library (AID 1117340;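 active = compound that reduces growth-factor-driven endothelial tube area in a mixed cell culture, no cutoff stated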). Particulars: VEGF-stimulated ADSC/ECFC co-culture, at 10 µM, stronger effect = higher value.
A short description of assay [4]: glucagon-like peptide 1 release enhancers, primary assay, NCI-H716 cell line, NPC library (AID 1117341;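 active = compound raises GLP1 secretion from the human gut endocrine cells, with no numeric limit stated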). The note with it: NCI-H716 cells, at 10 µM, stronger effect = higher value.
Assay [5] can be described thus: HCT116 colon cancer cell growth inhibition, primary screen, CellTiter-Glo luminescence, NPC library (AID 1117342;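 active = compounds that lower survival of HCT116 colon cancer cells in the luminescence readout, no numeric limit stated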). The note with it: at 20 µM (top of the series).
Assay [6] is described as follows: CellTiter-Glo luminescent readout of SW480 viability loss, NPC library primary (AID 1117343;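 active = compounds that lower viability of the colon cancer cells in the luminescence readout, with no numeric limit stated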). Particulars: CellTiter-Glo luminescence; at 20 µM (top of the series).
Assay [7] is described as follows: decreased DLD-1 cellular survival, CellTiter-Glo luminescent readout, NPC compound collection, primary HTS (AID 1117346;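 active = compounds that lower survival of DLD-1 colon cancer cells in the luminescence readout, no cutoff given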). The note with it: DLD-1 viability, CellTiter-Glo luminescence; at 20 µM (top of the series).
The target in assay [8] is 6-phosphogluconate dehydrogenase, decarboxylating (Homo sapiens) (UniProt P52209). Description: 6PGD enzyme inhibitors, primary screen, biochemical, human, recombinant enzyme, NADPH absorbance (AID 1159550;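 active = at least 20% inhibition of 6-phosphogluconate dehydrogenase activity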). The note with it: recombinant 6PGD, NADPH absorbance 341 nm; at 10 µM; stronger effect = higher value.
Sequence of 6-phosphogluconate dehydrogenase, decarboxylating (Homo sapiens) (P52209 whole entry, looked up): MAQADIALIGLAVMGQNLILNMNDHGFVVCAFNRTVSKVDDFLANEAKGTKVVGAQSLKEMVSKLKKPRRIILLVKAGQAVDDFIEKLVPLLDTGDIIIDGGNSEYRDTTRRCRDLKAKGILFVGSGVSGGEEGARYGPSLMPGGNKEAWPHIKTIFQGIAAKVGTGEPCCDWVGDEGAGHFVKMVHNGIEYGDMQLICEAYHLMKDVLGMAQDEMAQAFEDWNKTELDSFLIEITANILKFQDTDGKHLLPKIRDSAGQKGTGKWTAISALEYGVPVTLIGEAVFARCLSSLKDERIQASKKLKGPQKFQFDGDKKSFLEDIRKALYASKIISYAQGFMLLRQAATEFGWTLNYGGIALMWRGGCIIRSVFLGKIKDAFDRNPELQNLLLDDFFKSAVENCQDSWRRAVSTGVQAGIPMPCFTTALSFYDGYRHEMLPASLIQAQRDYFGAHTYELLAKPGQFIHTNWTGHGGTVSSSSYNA
A short description of assay [9]: growth inhibition of DIPG glioma cells, dose response, cell-based, SU-DIPG-XVII, MIPE5.0, CellTiter-Glo, qHTS (AID 1347060; cut-off not given, nearly all actives have AC50 up to about 26 µM;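 note: cells exposed to compound for 48 hours before viability readout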). The note with it: SU-DIPG-XVII viability, CellTiter-Glo ATP luminescence.
Assay [10] can be described thus: growth inhibition of DIPG glioma cells, dose response, cell-based, JHH-DIPG-1, MIPE4.0, CellTiter-Glo, qHTS (AID 1347062; cut-off not given, nearly all actives have AC50 up to about 27 µM;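 note: cells exposed to compound for two days before readout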). The note with it: JHH-DIPG-1 viability, CellTiter-Glo ATP luminescence.
A short description of assay [11]: growth inhibition of DIPG glioma cells, dose response, cell-based, SU-DIPG-IV, MIPE4.0, CellTiter-Glo, qHTS (AID 1347063; cut-off not given, nearly all actives have AC50 up to about 30 µM;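 note: compound exposure lasted 48 hours before the viability readout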). Particulars: SU-DIPG-IV viability, CellTiter-Glo ATP luminescence.
Assay [12] in a line: growth inhibition of DIPG glioma cells, dose response, cell-based, SU-DIPG-XIII, MIPE5.0, CellTiter-Glo, qHTS (AID 1347064; cut-off not given, nearly all actives have AC50 up to about 23 µM;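 note: cells exposed to compound for 48 hours before the viability read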). The note with it: SU-DIPG-XIII viability, CellTiter-Glo ATP luminescence.
Assay [13] concerns the target Calcium-dependent protein kinase 1 (Plasmodium falciparum (isolate 3D7)) (UniProt P62344). In words: PfCDPK1 kinase inhibitors, biochemical, TCAMS library (AID 1159585; cut-off not given, nearly all actives have IC50 up to about 0.98 µM;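 note: inhibitors leave more ATP so luminescence rises with inhibition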). The note with it: recombinant PfCDPK1, Kinase-Glo ATP depletion luminescence. Background: In Kinase-Glo more light means more ATP remaining.
For assay [14], the target named is Plasmodium falciparum protein kinase 6 (PK6, PF3D7_1337100) (UniProt Q8IDW1). Description: PfPK6 kinase inhibitors, biochemical, TCAMS library (AID 1159586). Particulars: recombinant PfPK6, Kinase-Glo ATP depletion luminescence.
Sequence of Plasmodium falciparum protein kinase 6 (PK6, PF3D7_1337100) (Q8IDW1 1-305): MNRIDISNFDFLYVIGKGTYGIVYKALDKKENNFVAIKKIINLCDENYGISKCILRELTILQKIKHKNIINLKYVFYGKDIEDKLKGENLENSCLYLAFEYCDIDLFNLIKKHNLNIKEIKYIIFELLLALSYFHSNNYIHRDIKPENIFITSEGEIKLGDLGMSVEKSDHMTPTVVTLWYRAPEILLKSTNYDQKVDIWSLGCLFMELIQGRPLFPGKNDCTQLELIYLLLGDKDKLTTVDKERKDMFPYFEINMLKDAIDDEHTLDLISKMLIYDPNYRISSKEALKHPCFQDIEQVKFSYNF
Assay [15] deals with Protein kinase 7 (PK7), Plasmodium falciparum 3D7 (PF3D7_0213400) (UniProt Q7YTF7). Description: inhibition of Plasmodium PK7 catalytic activity – biochemical, TCAMS antimalarial set, Kinase-Glo luminescence (AID 1159587). Particulars: recombinant PfPK7, Kinase-Glo ATP depletion luminescence.
Sequence of Protein kinase 7 (PK7), Plasmodium falciparum 3D7 (PF3D7_0213400) (Q7YTF7 1-343): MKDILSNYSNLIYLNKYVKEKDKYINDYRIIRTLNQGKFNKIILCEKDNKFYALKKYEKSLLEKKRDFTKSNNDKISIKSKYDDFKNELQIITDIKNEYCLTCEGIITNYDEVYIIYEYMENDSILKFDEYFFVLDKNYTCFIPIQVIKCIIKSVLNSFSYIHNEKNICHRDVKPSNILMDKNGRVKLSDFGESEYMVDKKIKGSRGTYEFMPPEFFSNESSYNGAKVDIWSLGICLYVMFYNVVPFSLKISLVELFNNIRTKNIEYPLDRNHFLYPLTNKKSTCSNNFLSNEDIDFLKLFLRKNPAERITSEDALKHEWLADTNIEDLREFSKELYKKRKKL
Assay [16] deals with Calcium-dependent protein kinase 4 (Plasmodium falciparum (isolate 3D7)) (UniProt Q8IBS5). In words: PfCDPK4 kinase inhibitors, biochemical, TCAMS library (AID 1159588; cut-off not given, nearly all actives have IC50 up to about 0.91 µM). Particulars: recombinant PfCDPK4, Kinase-Glo ATP depletion luminescence.
Sequence of Calcium-dependent protein kinase 4 (Plasmodium falciparum (isolate 3D7)) (Q8IBS5 whole entry, looked up): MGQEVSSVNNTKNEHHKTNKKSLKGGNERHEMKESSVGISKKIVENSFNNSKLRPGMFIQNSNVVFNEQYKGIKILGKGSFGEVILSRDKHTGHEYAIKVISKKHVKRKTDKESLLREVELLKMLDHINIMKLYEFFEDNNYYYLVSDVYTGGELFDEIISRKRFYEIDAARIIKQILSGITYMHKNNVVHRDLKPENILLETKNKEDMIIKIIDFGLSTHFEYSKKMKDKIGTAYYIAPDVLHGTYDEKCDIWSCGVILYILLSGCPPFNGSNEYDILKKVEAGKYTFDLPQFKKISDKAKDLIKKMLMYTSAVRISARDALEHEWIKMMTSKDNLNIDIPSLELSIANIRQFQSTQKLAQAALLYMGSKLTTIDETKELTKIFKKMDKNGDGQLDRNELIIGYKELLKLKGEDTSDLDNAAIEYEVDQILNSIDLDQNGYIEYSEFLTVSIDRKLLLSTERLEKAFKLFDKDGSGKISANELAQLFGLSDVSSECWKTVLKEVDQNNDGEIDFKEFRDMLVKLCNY
For assay [17], the system named is Aerobactin synthetase IucA (Klebsiella pneumoniae). Description: IucA aerobactin synthetase inhibitors, biochemical, Tocris library, absorbance (AID 1345561).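 Note: 100% = enzyme without compound and 0% = no enzyme.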 Particulars: purified IucA enzyme assay, absorbance (OD) read-out; stronger effect = lower value;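 tested at 8 µM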.
A short description of assay [18]: modulation of C. elegans fzo-1 (AID 1259413).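 Note: fzo-1 mutant C. elegans worms in liquid wells.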 Particulars: C. elegans fzo-1 modulator screen, mean read-out; stronger effect = higher value.
Assay [19] in a line: differential killing of epithelial or mesenchymal cells, primary screen, imaging, PC-3E GFP, TEM4-18 mCherry, co-culture (AID 1345086;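 active = compounds killing one labelled cell type while sparing the other, by normalised counts and ratio limits, not self-fluorescent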;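 for all read-outs here: cells exposed to compound for 72 h before imaging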;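 for red/green cell ratio (normalised): normalised mesenchymal count divided by normalised epithelial count so high means epithelial killing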). Particulars: imaging cell counts, at 1 µM; for red/green cell ratio (normalised): actives lie on both sides, counts scaled to control wells, 1 = unselective.
Setting [20] is: measured here: epithelial PC-3E GFP cell survival.
[21] abbreviates: measured here: mesenchymal TEM4-18 mCherry cell survival.

As usually defined, the inhibition is the relative decrease from the control value, in per cent. For orientation: AC50 means the concentration giving half of the maximal activity seen. As a reminder, the remaining activity is the signal under treatment as a percentage of the control signal.

Sequence of Calcium-dependent protein kinase 1 (Plasmodium falciparum (isolate 3D7)) (P62344 whole entry, looked up): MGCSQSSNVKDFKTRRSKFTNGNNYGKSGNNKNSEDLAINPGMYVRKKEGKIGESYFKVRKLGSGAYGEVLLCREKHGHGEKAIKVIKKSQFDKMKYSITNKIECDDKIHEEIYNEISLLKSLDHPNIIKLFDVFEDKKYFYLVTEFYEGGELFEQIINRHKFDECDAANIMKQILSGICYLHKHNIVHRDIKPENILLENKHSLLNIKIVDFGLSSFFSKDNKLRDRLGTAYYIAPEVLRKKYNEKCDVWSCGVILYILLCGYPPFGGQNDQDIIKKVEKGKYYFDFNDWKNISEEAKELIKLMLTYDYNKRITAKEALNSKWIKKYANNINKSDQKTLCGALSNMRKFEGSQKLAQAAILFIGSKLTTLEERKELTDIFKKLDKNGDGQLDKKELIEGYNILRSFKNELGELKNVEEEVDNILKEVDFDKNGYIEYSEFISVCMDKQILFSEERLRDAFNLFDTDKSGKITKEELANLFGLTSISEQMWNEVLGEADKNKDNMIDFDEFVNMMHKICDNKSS

`CO[C@@]12[C@H](COC(N)=O)C3=C(C(=O)C(C)=C(N)C3=O)N1C[C@@H]1N[C@@H]12`: the insulin secretion stimulation in assay [1] is 0.2% (inactive). Besides, the viability decrease in [2] is 106% (active). The tube area decrease in assay [3] is 108% (active). The GLP1 secretion stimulation in [4] is 1.2% (inactive). Besides, in [5], the inhibition of viability is 105% (active). For the same compound, the viability decrease (inhibition) is 124% (active) in assay [6] and 95.8% (active) in [7]. In addition, in assay [8], the inhibition was -2.77% (inactive). Further, the AC50 in assay [9] was 0.417 µM (active); in assay [10], 16.6 µM (active); in assay [11], 0.469 µM (active); in assay [12] it was 7.42 µM (active).

Consider `COc1cc2c(cc1OC)-c1cc(=Nc3c(C)cc(C)cc3C)n(C)c(=O)n1CC2`, for which the insulin secretion stimulation in assay [1] was 1.3% (inactive). In addition, the viability decrease in assay [2] is 91.5% (active). Moreover, the tube area decrease in [3] was -11.8% (inactive). For the same compound, in [4], the GLP1 secretion stimulation is 12.7% (inactive). In assay [5], the inhibition of viability is 71.2% (active). Besides, the viability decrease (inhibition) in assay [6] is 120% (active); in assay [7] it was 66.5% (active). For the same compound, the result in [13], in assay [14], in assay [15] and in assay [16] was inactive. For the same compound, the remaining activity in [17] was 110% (inactive).

In the case of `COc1cc(/C=C/C(=O)CC(=O)/C=C/c2ccc(O)c(OC)c2)ccc1O`, the insulin secretion stimulation in assay [1] is 1.35% (inactive). Also, the viability decrease in assay [2] is 26.1% (inactive). Moreover, the tube area decrease in assay [3] is -1.2% (inactive). Further, the GLP1 secretion stimulation in [4] was -0.1% (inactive). For the same compound, the inhibition of viability in [5] is 11.9% (inactive). Moreover, the viability decrease (inhibition) is -4.1% (inactive) in assay [6] and -7.3% (inactive) in [7]. Moreover, the inhibition in assay [8] was 8.75% (inactive). For the same compound, the figures for the AC50 in assay [11] and in assay [12] were 30.3 µM (active) and 16.6 µM (active), respectively.

With `CCN(CC)CCNC(=O)c1cc(Cl)c(N)cc1OC`, the insulin secretion stimulation in [1] is 3.1% (inactive). In addition, the viability decrease in [2] was -11.3% (inactive). Besides, the tube area decrease in [3] was 12.6% (inactive). In assay [4], the GLP1 secretion stimulation is 0.3% (inactive). The inhibition of viability in assay [5] was -2.1% (inactive). Besides, the results for the viability decrease (inhibition) in assay [6] and in assay [7] were -17.7% (inactive) and 6% (inactive), respectively. In addition, in assay [18], the mean signal was 245 (inactive). Further, the red/green cell ratio (normalised) in [19] was 1.02 (inactive). Besides, the normalised cell number in assay [19] (setting [20]) was 1.09; in assay [19] (setting [21]), 1.12.

In the case of `CC(=O)OCC(=O)NCCCOc1cccc(CN2CCCCC2)c1`, in assay [1], the insulin secretion stimulation was -0.7% (inactive). The viability decrease in assay [2] was -69.8% (inactive). Further, the tube area decrease in assay [3] is 10.4% (inactive). In addition, the GLP1 secretion stimulation in assay [4] is -0.3% (inactive). The inhibition of viability in assay [5] was -15.6% (inactive). Besides, the viability decrease (inhibition) was 22.9% (inactive) in assay [6] and -31.7% (inactive) in assay [7]. Moreover, in assay [18], the mean signal is 244 (inactive). The red/green cell ratio (normalised) in assay [19] was 1.02 (inactive). Besides, the normalised cell number turned out to be 0.98 in [19] (setting [20]) and 1 in [19] (setting [21]).

As for `CNCC(O)c1ccc(O)c(O)c1` (configuration not stated), the insulin secretion stimulation in assay [1] was 5.7% (inactive). For the same compound, in [2], the viability decrease is 58.5% (active). Moreover, the tube area decrease in assay [3] is -33.6% (inactive). Besides, the GLP1 secretion stimulation in assay [4] was 2.7% (inactive). Further, the inhibition of viability in assay [5] is 29% (inactive). The viability decrease (inhibition) in assay [6] was 58.9% (active); in [7], 17.7% (inactive). Also, the mean signal in assay [18] was 245 (inactive).

Turning to `CC(C(=O)O)c1ccc(CC2CCCC2=O)cc1` (configuration not stated), the insulin secretion stimulation in assay [1] was -1.3% (inactive). In addition, the viability decrease in [2] is 9.37% (inactive). Moreover, the tube area decrease in [3] is -7.8% (inactive). Also, the GLP1 secretion stimulation in assay [4] is 0.4% (inactive). For the same compound, in assay [5], the inhibition of viability is 10.8% (inactive). Also, the viability decrease (inhibition) was 37.6% (inactive) in assay [6] and 5.13% (inactive) in assay [7]. Besides, the mean signal in assay [18] is 276 (inactive).
